Test results published in ChEMBL document CHEMBL1961873, “Compounds: GSK PKIS; Assays: Nanosyn kinase panel” (2012).

What was measured:
[1] = target: T1, Serine/threonine-protein kinase Nek9 (Homo sapiens) (UniProt Q8TD19); conditions: at 1 µM;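 further: each value is a mean percent inhibition of NEK9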
T1 sequence (whole entry): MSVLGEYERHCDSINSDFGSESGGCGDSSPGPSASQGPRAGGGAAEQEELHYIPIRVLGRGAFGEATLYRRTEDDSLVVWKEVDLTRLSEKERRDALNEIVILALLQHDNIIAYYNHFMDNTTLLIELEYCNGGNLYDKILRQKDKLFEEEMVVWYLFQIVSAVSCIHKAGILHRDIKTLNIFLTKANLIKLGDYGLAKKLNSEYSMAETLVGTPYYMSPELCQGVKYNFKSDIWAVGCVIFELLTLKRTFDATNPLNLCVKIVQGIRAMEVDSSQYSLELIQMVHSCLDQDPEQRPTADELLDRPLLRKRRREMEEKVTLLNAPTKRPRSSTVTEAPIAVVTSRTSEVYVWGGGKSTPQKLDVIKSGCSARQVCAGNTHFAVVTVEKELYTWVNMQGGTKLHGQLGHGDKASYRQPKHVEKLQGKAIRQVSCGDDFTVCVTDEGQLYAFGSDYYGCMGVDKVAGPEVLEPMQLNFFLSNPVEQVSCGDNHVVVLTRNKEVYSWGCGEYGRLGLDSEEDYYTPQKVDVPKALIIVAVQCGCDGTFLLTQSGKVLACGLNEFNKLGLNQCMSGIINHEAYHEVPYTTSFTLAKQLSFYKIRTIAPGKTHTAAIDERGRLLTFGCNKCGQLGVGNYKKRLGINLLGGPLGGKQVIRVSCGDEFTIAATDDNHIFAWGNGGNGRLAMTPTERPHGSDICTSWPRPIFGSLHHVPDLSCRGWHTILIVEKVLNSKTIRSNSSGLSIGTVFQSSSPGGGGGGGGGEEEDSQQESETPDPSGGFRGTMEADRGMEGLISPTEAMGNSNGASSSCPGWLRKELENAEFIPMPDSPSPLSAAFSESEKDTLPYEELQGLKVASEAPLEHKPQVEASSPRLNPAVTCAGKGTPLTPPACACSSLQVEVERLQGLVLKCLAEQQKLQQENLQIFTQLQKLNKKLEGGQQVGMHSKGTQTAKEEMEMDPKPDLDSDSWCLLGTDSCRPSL

[2] = target: Serine/threonine-protein kinase PLK1 (Homo sapiens) (UniProt P53350); conditions: at 0.1 µM
[3] = target: Serine/threonine-protein kinase PLK1 (Homo sapiens) (UniProt P53350); conditions: at 1 µM
[4] = target: T2, Dual specificity protein kinase TTK (Homo sapiens) (UniProt P33981); conditions: at 0.1 µM
T2 sequence (whole entry): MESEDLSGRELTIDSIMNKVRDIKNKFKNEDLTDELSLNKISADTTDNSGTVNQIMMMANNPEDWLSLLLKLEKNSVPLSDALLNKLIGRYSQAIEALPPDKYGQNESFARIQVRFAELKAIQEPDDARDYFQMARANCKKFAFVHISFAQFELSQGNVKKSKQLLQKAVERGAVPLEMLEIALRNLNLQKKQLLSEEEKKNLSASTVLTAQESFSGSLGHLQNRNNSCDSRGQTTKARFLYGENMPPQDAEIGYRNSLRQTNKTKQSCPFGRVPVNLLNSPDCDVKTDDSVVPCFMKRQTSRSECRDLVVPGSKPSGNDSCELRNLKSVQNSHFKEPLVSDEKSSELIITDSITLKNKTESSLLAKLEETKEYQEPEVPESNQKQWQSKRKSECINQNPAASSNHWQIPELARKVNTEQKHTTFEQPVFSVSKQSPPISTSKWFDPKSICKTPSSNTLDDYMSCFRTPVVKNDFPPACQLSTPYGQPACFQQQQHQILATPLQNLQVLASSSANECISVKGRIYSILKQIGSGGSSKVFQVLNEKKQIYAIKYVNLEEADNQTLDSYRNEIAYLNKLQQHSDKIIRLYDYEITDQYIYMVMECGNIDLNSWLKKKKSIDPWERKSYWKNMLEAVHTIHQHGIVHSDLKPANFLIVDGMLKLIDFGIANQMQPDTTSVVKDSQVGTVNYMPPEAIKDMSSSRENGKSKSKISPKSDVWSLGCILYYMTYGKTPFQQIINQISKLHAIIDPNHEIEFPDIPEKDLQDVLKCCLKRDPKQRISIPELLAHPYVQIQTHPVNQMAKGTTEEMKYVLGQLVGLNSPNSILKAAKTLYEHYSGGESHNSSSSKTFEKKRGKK

[5] = test system: T3, Receptor-type tyrosine-protein kinase FLT3 (Homo sapiens), P36888 [D835Y]; conditions: at 1 µM
T3 sequence (whole entry): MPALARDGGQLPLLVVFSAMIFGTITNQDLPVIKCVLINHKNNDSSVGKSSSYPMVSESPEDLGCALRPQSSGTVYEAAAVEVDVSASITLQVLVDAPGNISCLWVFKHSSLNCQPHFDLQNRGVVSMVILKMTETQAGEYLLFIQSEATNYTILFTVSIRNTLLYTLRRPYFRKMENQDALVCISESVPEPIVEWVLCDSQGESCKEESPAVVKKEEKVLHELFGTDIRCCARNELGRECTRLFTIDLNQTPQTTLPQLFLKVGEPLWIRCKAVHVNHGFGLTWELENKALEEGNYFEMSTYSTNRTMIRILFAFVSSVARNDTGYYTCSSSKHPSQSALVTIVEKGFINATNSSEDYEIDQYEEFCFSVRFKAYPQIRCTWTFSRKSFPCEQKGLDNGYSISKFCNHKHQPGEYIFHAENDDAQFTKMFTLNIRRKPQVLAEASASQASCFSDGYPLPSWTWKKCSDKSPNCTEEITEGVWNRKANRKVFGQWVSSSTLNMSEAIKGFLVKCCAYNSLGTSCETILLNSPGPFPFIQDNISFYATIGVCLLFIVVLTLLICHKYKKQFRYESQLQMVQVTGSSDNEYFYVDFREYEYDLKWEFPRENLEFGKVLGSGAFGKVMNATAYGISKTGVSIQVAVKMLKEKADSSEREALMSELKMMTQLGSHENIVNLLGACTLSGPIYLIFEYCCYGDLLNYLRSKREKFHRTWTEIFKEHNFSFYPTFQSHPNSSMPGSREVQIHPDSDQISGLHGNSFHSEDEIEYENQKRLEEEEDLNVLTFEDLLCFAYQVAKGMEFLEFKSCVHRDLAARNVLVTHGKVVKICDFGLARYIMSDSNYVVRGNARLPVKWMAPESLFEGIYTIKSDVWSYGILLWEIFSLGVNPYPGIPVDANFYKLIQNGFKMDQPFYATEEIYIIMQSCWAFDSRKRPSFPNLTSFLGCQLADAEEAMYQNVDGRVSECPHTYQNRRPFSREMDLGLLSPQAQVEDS

[6] = target: Vascular endothelial growth factor receptor 3 (Homo sapiens) (UniProt P35916); conditions: at 0.1 µM
[7] = target: Vascular endothelial growth factor receptor 3 (Homo sapiens) (UniProt P35916); conditions: at 1 µM
[8] = target: Macrophage colony-stimulating factor 1 receptor (Homo sapiens) (UniProt P07333); conditions: at 0.1 µM
[9] = target: Macrophage colony-stimulating factor 1 receptor (Homo sapiens) (UniProt P07333); conditions: at 1 µM
[10] = target: Tyrosine-protein kinase Fyn (Homo sapiens) (UniProt P06241); conditions: at 0.1 µM
Tyrosine-protein kinase Fyn (Homo sapiens), sequence (P06241 2-537 limits assumed): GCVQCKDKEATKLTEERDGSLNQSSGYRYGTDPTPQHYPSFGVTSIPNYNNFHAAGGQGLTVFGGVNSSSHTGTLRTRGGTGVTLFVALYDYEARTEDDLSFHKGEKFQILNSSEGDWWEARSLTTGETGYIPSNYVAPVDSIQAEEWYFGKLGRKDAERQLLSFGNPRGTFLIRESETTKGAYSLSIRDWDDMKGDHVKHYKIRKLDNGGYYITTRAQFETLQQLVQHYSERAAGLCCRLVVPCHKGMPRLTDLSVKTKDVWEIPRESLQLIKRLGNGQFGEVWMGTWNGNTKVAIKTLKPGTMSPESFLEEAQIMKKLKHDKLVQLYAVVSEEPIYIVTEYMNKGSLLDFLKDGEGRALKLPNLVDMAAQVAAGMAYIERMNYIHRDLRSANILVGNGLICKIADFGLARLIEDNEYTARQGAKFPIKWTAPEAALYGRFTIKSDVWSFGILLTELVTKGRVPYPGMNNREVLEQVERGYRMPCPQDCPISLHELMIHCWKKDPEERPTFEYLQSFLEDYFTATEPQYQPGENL

Macrophage colony-stimulating factor 1 receptor (Homo sapiens), sequence (P07333 whole entry): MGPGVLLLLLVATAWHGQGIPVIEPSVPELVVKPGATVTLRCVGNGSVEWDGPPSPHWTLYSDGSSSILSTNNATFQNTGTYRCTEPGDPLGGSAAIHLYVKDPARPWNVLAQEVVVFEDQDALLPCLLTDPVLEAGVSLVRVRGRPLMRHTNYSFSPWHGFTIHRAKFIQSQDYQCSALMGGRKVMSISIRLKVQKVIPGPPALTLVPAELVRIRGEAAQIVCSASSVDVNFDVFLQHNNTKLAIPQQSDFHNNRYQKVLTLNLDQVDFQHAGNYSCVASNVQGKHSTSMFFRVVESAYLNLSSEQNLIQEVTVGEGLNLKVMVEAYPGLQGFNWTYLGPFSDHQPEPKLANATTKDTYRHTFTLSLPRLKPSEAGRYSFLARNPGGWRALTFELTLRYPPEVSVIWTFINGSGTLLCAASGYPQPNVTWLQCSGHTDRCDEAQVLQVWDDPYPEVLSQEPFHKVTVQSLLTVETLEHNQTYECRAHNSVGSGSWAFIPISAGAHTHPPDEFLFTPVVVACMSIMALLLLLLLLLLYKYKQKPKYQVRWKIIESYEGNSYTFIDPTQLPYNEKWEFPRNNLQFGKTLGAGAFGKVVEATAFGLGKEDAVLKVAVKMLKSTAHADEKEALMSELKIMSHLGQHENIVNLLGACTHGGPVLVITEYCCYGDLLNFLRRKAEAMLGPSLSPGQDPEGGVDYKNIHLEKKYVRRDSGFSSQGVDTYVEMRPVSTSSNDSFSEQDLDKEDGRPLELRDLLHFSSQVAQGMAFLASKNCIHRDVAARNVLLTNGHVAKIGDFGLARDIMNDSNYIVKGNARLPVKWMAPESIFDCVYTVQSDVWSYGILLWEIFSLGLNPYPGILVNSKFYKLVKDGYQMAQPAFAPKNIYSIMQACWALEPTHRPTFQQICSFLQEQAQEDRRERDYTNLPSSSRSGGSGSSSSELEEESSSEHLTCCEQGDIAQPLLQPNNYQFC
Vascular endothelial growth factor receptor 3 (Homo sapiens), sequence (P35916 whole entry): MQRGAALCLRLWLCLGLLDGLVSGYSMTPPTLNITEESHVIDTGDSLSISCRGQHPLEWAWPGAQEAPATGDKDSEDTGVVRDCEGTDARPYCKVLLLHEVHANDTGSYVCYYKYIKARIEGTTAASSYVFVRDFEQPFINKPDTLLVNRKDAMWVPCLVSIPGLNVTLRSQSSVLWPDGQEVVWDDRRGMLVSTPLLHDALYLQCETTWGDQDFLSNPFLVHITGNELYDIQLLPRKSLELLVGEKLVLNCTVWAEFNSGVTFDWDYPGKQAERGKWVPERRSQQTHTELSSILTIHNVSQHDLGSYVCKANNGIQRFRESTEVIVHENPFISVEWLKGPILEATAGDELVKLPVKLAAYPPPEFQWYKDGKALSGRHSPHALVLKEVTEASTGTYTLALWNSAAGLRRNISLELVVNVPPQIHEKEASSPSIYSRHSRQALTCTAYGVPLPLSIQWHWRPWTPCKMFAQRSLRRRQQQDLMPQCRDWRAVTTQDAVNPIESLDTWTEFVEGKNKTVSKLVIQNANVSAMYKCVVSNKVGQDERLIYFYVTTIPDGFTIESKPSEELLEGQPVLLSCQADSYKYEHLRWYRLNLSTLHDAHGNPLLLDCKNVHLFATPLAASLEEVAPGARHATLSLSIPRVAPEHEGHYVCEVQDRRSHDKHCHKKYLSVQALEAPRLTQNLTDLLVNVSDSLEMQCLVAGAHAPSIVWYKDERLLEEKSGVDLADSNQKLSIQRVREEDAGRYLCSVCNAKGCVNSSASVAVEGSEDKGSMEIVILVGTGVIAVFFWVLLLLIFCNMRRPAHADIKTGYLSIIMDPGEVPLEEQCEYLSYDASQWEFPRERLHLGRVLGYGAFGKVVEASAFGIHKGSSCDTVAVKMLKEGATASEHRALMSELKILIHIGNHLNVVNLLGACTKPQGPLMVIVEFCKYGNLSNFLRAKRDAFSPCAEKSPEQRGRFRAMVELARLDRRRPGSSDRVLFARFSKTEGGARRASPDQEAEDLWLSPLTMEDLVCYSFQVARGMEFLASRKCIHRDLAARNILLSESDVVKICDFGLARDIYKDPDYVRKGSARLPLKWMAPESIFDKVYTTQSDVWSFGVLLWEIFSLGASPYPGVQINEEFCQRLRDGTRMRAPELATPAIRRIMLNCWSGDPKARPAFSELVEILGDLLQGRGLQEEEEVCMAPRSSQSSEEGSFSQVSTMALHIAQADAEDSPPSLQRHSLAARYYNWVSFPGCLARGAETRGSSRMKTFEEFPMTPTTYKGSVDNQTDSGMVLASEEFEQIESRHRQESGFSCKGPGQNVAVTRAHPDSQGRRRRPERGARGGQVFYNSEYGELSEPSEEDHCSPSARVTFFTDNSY
Serine/threonine-protein kinase PLK1 (Homo sapiens), sequence (P53350 whole entry): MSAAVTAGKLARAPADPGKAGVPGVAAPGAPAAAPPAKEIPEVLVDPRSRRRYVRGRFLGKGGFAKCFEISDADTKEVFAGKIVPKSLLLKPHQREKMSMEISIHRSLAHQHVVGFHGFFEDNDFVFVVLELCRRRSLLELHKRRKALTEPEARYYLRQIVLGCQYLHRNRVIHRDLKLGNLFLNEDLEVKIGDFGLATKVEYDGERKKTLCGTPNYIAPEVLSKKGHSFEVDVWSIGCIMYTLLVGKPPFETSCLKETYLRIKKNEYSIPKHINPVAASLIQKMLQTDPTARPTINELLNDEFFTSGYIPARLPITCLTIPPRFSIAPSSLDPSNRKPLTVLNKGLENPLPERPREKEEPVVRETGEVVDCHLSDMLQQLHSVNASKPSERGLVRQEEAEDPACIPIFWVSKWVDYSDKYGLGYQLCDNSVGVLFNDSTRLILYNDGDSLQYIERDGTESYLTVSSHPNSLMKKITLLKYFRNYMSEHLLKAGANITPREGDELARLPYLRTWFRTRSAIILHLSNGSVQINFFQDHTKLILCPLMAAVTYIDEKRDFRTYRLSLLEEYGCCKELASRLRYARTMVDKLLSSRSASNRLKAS

| SMILES | inhibition [1] [%] | inhibition [2] [%] | inhibition [3] [%] | inhibition [4] [%] | inhibition [5] [%] | inhibition [6] [%] | inhibition [7] [%] | inhibition [8] [%] | inhibition [9] [%] | inhibition [10] [%] |
| --- | --- | --- | --- | --- | --- | --- | --- | --- | --- | --- |
| CCCN1CCC(Oc2cc(Nc3nc(Nc4cccc(F)c4C(N)=O)c4cc[nH]c4n3)c(OC)cc2Cl)CC1 | -2.13 | 8.91 | 47.5 | 3.35 | -3.06 | 12.3 | 14.6 | -0.53 | 3.9 | 1.38 |
| CC1=C(C(=O)Nc2ccc3[nH]ncc3c2)C(c2ccc(F)cc2)NC(=O)N1 (stereo not given) | 3.09 | 2.01 | 1.91 | 3.79 | -1.48 | 18.2 | 15.4 | 1.12 | 0.9 | 1.72 |
| CCn1c(-c2nonc2N)nc2cncc(C(=O)N3CCNCC3)c21 | 5.61 | 5.97 | 14.3 | 12.2 | -1.93 | 5.86 | 7.52 | 4.42 | 5.74 | 2.61 |
| O=C1Nc2ccc(C(=O)c3ccco3)cc2C1=Cc1cc(Cl)c(O)c(Cl)c1 | 5.76 | 9.81 | 43.2 | 10.9 | 29.9 | 6.18 | 12.3 | 26.3 | 74 | 3.62 |
| O=C1NC(=O)C(c2cccc(Cl)c2)=C1Nc1ccc(O)c(Cl)c1 | 8.97 | 2.84 | 3.21 | 2.22 | 3.58 | 1.15 | 13.3 | 5.89 | 46.8 | 2.3 |
| NCc1ccc(-c2nc(-c3ccc(Cl)c(O)c3)c(-c3ccncc3)[nH]2)cc1 | -0.05 | 4.25 | 2.1 | 2.08 | 1.57 | 19.7 | 69 | 0.23 | 5.68 | 5.91 |
| COc1cc2c(cc1Nc1nc(N3CCc4ccccc43)c3cc[nH]c3n1)N(C(=O)CN(C)C)CC2 | 0.78 | 5.82 | 25.4 | 7.66 | 2.32 | 12.9 | 13.7 | 1.41 | 2.14 | -1.37 |
| CS(=O)(=O)CCNCc1ccc(-c2ccc3ncnc(Nc4ccc(OCc5cccc(F)c5)c(C(F)(F)F)c4)c3c2)o1 | 10.1 | 3.95 | 3.53 | 12.1 | 4.32 | -0.03 | -1.42 | 0.94 | -0.75 | 1.1 |
| CCn1c(-c2nonc2N)nc2ccncc21 | 5.33 | 1.68 | 2.44 | 3.2 | 0.13 | 2.12 | 2.74 | 0.3 | 0 | 2.62 |
